From the supplement of paper PMC6555819

Key:
Experiment in all cases: PBM binding z-score (relative to random genomic background probes); higher = stronger binding; sequences stand for … in GC…GCGATTGACAGCGTAGAATGAAGG
[1] = system: RARb homodimer (NR concentration 270 nM)
Outline: (§1)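 Ligand-free nuclear receptor dimers were applied to custom Agilent 4×180K protein-binding microarrays whose double-stranded probes carried direct-repeat seeds, single-nucleotide variants, half-site ablations and random human genomic background sequences in 34-nt variable regions. Incubation lasted 1 h. Binding z-scores were computed against the random background probes from regression-normalized fluorescence.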

[2] = system: RARg:RXRa (NR concentration 270 nM, RXRa partner concentration 90 nM)
Outline: as §1

[3] = system: RARg homodimer (NR concentration 270 nM)
Outline: as §1

[4] = system: RXRa DBDmut IVT, anti-RXR (DBD mutation: RXRa K156A/R161A, NR concentration 90 nM)
Outline: as §1

[5] = system: RXRa homodimer (NR concentration 180 nM)
Outline: as §1

[6] = system: THRa:RXRa (NR concentration 90 nM, RXRa partner concentration 90 nM)
Outline: as §1

[7] = system: THRa homodimer (NR concentration 90 nM)
Outline: as §1

[8] = system: VDR homodimer (NR concentration 270 nM)
Outline: as §1

Sequence: TTACCAAGGTGAGCTGAGGTCGTCGATCCAACTC
- PBM binding z-score [1]: 1.49
- PBM binding z-score [2]: 1.37
- PBM binding z-score [3]: 1.36
- PBM binding z-score [4]: -0.22
- PBM binding z-score [5]: 1.75
- PBM binding z-score [6]: 4.74
- PBM binding z-score [7]: 2.4
- PBM binding z-score [8]: 1.02

Sequence: GCTCGGAGGGCAAGGTCAGAGCTTTGTCCGTAGA
- PBM binding z-score [1]: 3.27
- PBM binding z-score [2]: 3.7
- PBM binding z-score [3]: 3.86
- PBM binding z-score [4]: 0.857
- PBM binding z-score [5]: 2.93
- PBM binding z-score [6]: 2.76
- PBM binding z-score [7]: 0.825
- PBM binding z-score [8]: 0.967

Sequence: TCTTGTAGATCAAAGGTTGAGAAAGCCGAAGCCT
- PBM binding z-score [1]: 0.0942
- PBM binding z-score [2]: 0.326
- PBM binding z-score [3]: -0.192
- PBM binding z-score [4]: 0.518
- PBM binding z-score [5]: 1.08
- PBM binding z-score [6]: 0.142
- PBM binding z-score [7]: -0.747
- PBM binding z-score [8]: -0.223

Sequence: AGAATGAGGTTATTAGGATCAGGGAATTGCGGTC
- PBM binding z-score [1]: 1.24
- PBM binding z-score [2]: 1.4
- PBM binding z-score [3]: 0.986
- PBM binding z-score [4]: 2.16
- PBM binding z-score [5]: 1.9
- PBM binding z-score [6]: 2.35
- PBM binding z-score [7]: 1.11
- PBM binding z-score [8]: 1.87

Sequence: ACTAGTTGGTCAGTTGAGGTCACACACAATTCGG
- PBM binding z-score [1]: 4.23
- PBM binding z-score [2]: 3.87
- PBM binding z-score [3]: 4.02
- PBM binding z-score [4]: 1.51
- PBM binding z-score [5]: 4.05
- PBM binding z-score [6]: 5.15
- PBM binding z-score [7]: 5.39
- PBM binding z-score [8]: 4.05

Sequence: ACAATGAGGTTATTAAGATCAGGGAATTGCGGTC
- PBM binding z-score [1]: 1.27
- PBM binding z-score [2]: 1.45
- PBM binding z-score [3]: 1.33
- PBM binding z-score [4]: 2.17
- PBM binding z-score [5]: 1.83
- PBM binding z-score [6]: 2.23
- PBM binding z-score [7]: 1.09
- PBM binding z-score [8]: 1.61

Sequence: ATATGTAGGTTAGCTCGGGTCATTCAGACTAGGC
- PBM binding z-score [1]: 2.89
- PBM binding z-score [2]: 2.48
- PBM binding z-score [3]: 2.04
- PBM binding z-score [4]: 0.986
- PBM binding z-score [5]: 3.02
- PBM binding z-score [6]: 4.98
- PBM binding z-score [7]: 2.7
- PBM binding z-score [8]: 2.6

Sequence: CCTAGCAGGCCAGGGTCACTAAAGCATTTCGCTT
- PBM binding z-score [1]: 2.69
- PBM binding z-score [2]: 2.79
- PBM binding z-score [3]: 2.41
- PBM binding z-score [4]: 0.297
- PBM binding z-score [5]: 2.89
- PBM binding z-score [6]: 2.67
- PBM binding z-score [7]: 0.878
- PBM binding z-score [8]: 0.922

Sequence: GCAGACAGGCGAAACGCAGGTAACTCAGGGTGGC
- PBM binding z-score [1]: -0.842
- PBM binding z-score [2]: -0.359
- PBM binding z-score [3]: -0.272
- PBM binding z-score [4]: -0.577
- PBM binding z-score [5]: -0.167
- PBM binding z-score [6]: 0.338
- PBM binding z-score [7]: -0.81
- PBM binding z-score [8]: -0.974

Sequence: ATCTCCAGGTAAAAGTTCAGTGAATCCCGAGGAT
- PBM binding z-score [1]: 2.54
- PBM binding z-score [2]: 2.14
- PBM binding z-score [3]: 2.33
- PBM binding z-score [4]: 0.595
- PBM binding z-score [5]: 1.94
- PBM binding z-score [6]: 1.57
- PBM binding z-score [7]: 0.432
- PBM binding z-score [8]: 1.84

Sequence: GCTCGGAAGACAAGGTCAGAGCTTTGTCCGTAGA
- PBM binding z-score [1]: 2.34
- PBM binding z-score [2]: 2.28
- PBM binding z-score [3]: 1.86
- PBM binding z-score [4]: 0.349
- PBM binding z-score [5]: 2.11
- PBM binding z-score [6]: 2.52
- PBM binding z-score [7]: 0.95
- PBM binding z-score [8]: 0.19

Sequence: ACAGACAGGTGATGAACGTAACTCAGGCTATCAT
- PBM binding z-score [1]: 0.0133
- PBM binding z-score [2]: 0.303
- PBM binding z-score [3]: 0.489
- PBM binding z-score [4]: 0.0589
- PBM binding z-score [5]: 0.363
- PBM binding z-score [6]: 0.000937
- PBM binding z-score [7]: -0.114
- PBM binding z-score [8]: -0.513

Sequence: TCTAGCATGCCAGAGGGTCACTCAAGAGGTACGG
- PBM binding z-score [1]: 2.71
- PBM binding z-score [2]: 2.48
- PBM binding z-score [3]: 2.22
- PBM binding z-score [4]: 0.0251
- PBM binding z-score [5]: 2.7
- PBM binding z-score [6]: 1.7
- PBM binding z-score [7]: -0.281
- PBM binding z-score [8]: 0.555

Sequence: TCTAGTTTGTCACGGAGGTCACACACGACGGGTA
- PBM binding z-score [1]: 4.23
- PBM binding z-score [2]: 4.3
- PBM binding z-score [3]: 4.16
- PBM binding z-score [4]: 1.65
- PBM binding z-score [5]: 4.54
- PBM binding z-score [6]: 3.6
- PBM binding z-score [7]: 2.96
- PBM binding z-score [8]: 3.15

Sequence: CTACCAAGGTGAACAAGGCCGTTGATTACTATTC
- PBM binding z-score [1]: 0.956
- PBM binding z-score [2]: 0.749
- PBM binding z-score [3]: 0.894
- PBM binding z-score [4]: 0.53
- PBM binding z-score [5]: 0.695
- PBM binding z-score [6]: 2.18
- PBM binding z-score [7]: 1.08
- PBM binding z-score [8]: 0.0898

Sequence: GCTACAGGGTCAAGGCCAGAGTACGCGTATTGAT
- PBM binding z-score [1]: 3.58
- PBM binding z-score [2]: 5.38
- PBM binding z-score [3]: 5.17
- PBM binding z-score [4]: 3
- PBM binding z-score [5]: 5.92
- PBM binding z-score [6]: 3.42
- PBM binding z-score [7]: 1.38
- PBM binding z-score [8]: 2.4

Sequence: CGAACCAGGGCATGAGTTGATAGCAAATGCCGAT
- PBM binding z-score [1]: 0.207
- PBM binding z-score [2]: 0.644
- PBM binding z-score [3]: 0.753
- PBM binding z-score [4]: 0.293
- PBM binding z-score [5]: 0.492
- PBM binding z-score [6]: 0.518
- PBM binding z-score [7]: -0.382
- PBM binding z-score [8]: 0.429

Sequence: CGTCCAAGGTCATAGGAGGTCCGTGAAGACAGAT
- PBM binding z-score [1]: 3.8
- PBM binding z-score [2]: 5.84
- PBM binding z-score [3]: 5.85
- PBM binding z-score [4]: 3.86
- PBM binding z-score [5]: 6.02
- PBM binding z-score [6]: 4.51
- PBM binding z-score [7]: 2.24
- PBM binding z-score [8]: 3.33

Sequence: AGAATGAGGTTACCAAGGATCAGGGAAACGCTTG
- PBM binding z-score [1]: 1.02
- PBM binding z-score [2]: 1.94
- PBM binding z-score [3]: 1.65
- PBM binding z-score [4]: 0.704
- PBM binding z-score [5]: 2.62
- PBM binding z-score [6]: 2.94
- PBM binding z-score [7]: 1.1
- PBM binding z-score [8]: 0.508

Sequence: ATATGTAGGTTATCGTGTCATTCAGTTTGCGCAT
- PBM binding z-score [1]: 1.17
- PBM binding z-score [2]: 0.973
- PBM binding z-score [3]: 0.988
- PBM binding z-score [4]: 1.09
- PBM binding z-score [5]: 1.06
- PBM binding z-score [6]: 0.907
- PBM binding z-score [7]: 0.568
- PBM binding z-score [8]: 1.53

Sequence: ATTAGCAGGCCAAGGGTCACTCAAGATTAGTCCG
- PBM binding z-score [1]: 3.64
- PBM binding z-score [2]: 4.22
- PBM binding z-score [3]: 3.71
- PBM binding z-score [4]: 0.43
- PBM binding z-score [5]: 4.3
- PBM binding z-score [6]: 2.7
- PBM binding z-score [7]: 0.321
- PBM binding z-score [8]: 0.941

Sequence: GGAACGAGGGCATTAGAGTTGATAGCATGGCGAT
- PBM binding z-score [1]: 0.848
- PBM binding z-score [2]: 1.11
- PBM binding z-score [3]: 1.65
- PBM binding z-score [4]: 2.84
- PBM binding z-score [5]: 0.695
- PBM binding z-score [6]: 2
- PBM binding z-score [7]: -0.303
- PBM binding z-score [8]: 2.49

Sequence: CATCAAAGTTCAACTAAGGTAACGTAAAGCACGC
- PBM binding z-score [1]: 4.32
- PBM binding z-score [2]: 5.94
- PBM binding z-score [3]: 6.82
- PBM binding z-score [4]: 4.67
- PBM binding z-score [5]: 5.76
- PBM binding z-score [6]: 5.1
- PBM binding z-score [7]: 2.29
- PBM binding z-score [8]: 4.37

Sequence: TCTGCTAGGTCAACGACGGTCAGCTAATCTGCTA
- PBM binding z-score [1]: 3.74
- PBM binding z-score [2]: 4.42
- PBM binding z-score [3]: 5.58
- PBM binding z-score [4]: 1.13
- PBM binding z-score [5]: 2.74
- PBM binding z-score [6]: 3.48
- PBM binding z-score [7]: 0.555
- PBM binding z-score [8]: -0.198

Sequence: CGAACTAGGTCATCCAGGACGGTGAATACATTGA
- PBM binding z-score [1]: 2.81
- PBM binding z-score [2]: 4.14
- PBM binding z-score [3]: 4.7
- PBM binding z-score [4]: 1.85
- PBM binding z-score [5]: 3.01
- PBM binding z-score [6]: 3.07
- PBM binding z-score [7]: 1.04
- PBM binding z-score [8]: 1.3

Sequence: TCGAGTGGGTTAGGGGCATTCAGAATGGCGTCGA
- PBM binding z-score [1]: 1.21
- PBM binding z-score [2]: 0.178
- PBM binding z-score [3]: -0.204
- PBM binding z-score [4]: 0.231
- PBM binding z-score [5]: 0.603
- PBM binding z-score [6]: 1.23
- PBM binding z-score [7]: 0.84
- PBM binding z-score [8]: 1.54
